Laboratory results published in publication PMC5540273 (PLoS ONE, 2017).

Key:
Details in all cases: concentration: 1 μM, replicates: in singlicate; n = 1
[1] = test system: JAK1(JH2domain-pseudokinase)
[2] = test system: JAK2(JH1domain-catalytic)
[3] = test system: JAK3(JH1domain-catalytic)
[4] = test system: T1, JNK1
T1 construct: gene MAPK8

[5] = test system: T2, JNK2
T2 construct: gene MAPK9

[6] = test system: T3, JNK3
T3 construct: gene MAPK10

[7] = test system: KIT-autoinhibited
[8] = test system: KIT
[9] = test system: LATS1
[10] = test system: LATS2
[11] = test system: LCK
[12] = test system: LIMK1
[13] = test system: LIMK2
[14] = test system: T4, LKB1
T4 construct: gene STK11

[15] = test system: T5, LOK
T5 construct: gene STK10

[16] = test system: LRRK2
[17] = test system: LTK
[18] = test system: LYN
[19] = test system: T6, LZK
T6 construct: gene MAP3K13

[20] = test system: MAK
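Note: KINOMEscan kinase panel screen.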

## Nc1ncc(-c2cn[nH]c2)c2scc(-c3ccc4c(c3)CCN4C(=O)Cc3ccccc3)c12 [GSK2593067]
[1]
  %Inh: 0%
[2]
  %Inh: 43%
[3]
  %Inh: 0%
[4]
  %Inh: 13%
[5]
  %Inh: 12%
[6]
  %Inh: 2%
[7]
  %Inh: 12%
[8]
  %Inh: 100%
[9]
  %Inh: 0%
[10]
  %Inh: 55%
[11]
  %Inh: 96.5%
[12]
  %Inh: 17%
[13]
  %Inh: 49%
[14]
  %Inh: 2%
[15]
  %Inh: 98.6%
[16]
  %Inh: 52%
[17]
  %Inh: 67%
[18]
  %Inh: 80%
[19]
  %Inh: 0%
[20]
  %Inh: 10%

## CCNc1nccc(-c2c(-c3ccc(F)cc3)ncn2C2CCN(C)CC2)n1
[1]
  %Inh: 80%
[2]
  %Inh: 0%
[3]
  %Inh: 0%
[4]
  %Inh: 75%
[5]
  %Inh: 96.4%
[6]
  %Inh: 96.3%
[7]
  %Inh: 0%
[8]
  %Inh: 0%
[9]
  %Inh: 0%
[10]
  %Inh: 0%
[11]
  %Inh: 11%
[12]
  %Inh: 0%
[13]
  %Inh: 7%
[14]
  %Inh: 0%
[15]
  %Inh: 0%
[16]
  %Inh: 0%
[17]
  %Inh: 0%
[18]
  %Inh: 0%
[19]
  %Inh: 0%
[20]
  %Inh: 0%

## CCn1c(-c2nonc2N)nc2c(-c3ccccc3)ncc(OCCCN)c21.O=C(O)C(F)(F)F.O=C(O)C(F)(F)F [GSK260205]
[1]
  %Inh: 71%
[2]
  %Inh: 3%
[3]
  %Inh: 0%
[4]
  %Inh: 26%
[5]
  %Inh: 85%
[6]
  %Inh: 85%
[7]
  %Inh: 0%
[8]
  %Inh: 41%
[9]
  %Inh: 100%
[10]
  %Inh: 93.8%
[11]
  %Inh: 29%
[12]
  %Inh: 1%
[13]
  %Inh: 0%
[14]
  %Inh: 0%
[15]
  %Inh: 98.7%
[16]
  %Inh: 28%
[17]
  %Inh: 0%
[18]
  %Inh: 0%
[19]
  %Inh: 0%
[20]
  %Inh: 0%

## Cl.N#CCc1ccc(Nc2nccc(Nc3ccc(Oc4ccccc4)cc3)n2)cc1 [GW639905]
[1]
  %Inh: 0%
[2]
  %Inh: 85%
[3]
  %Inh: 0%
[4]
  %Inh: 38%
[5]
  %Inh: 31%
[6]
  %Inh: 23%
[7]
  %Inh: 0%
[8]
  %Inh: 97.4%
[9]
  %Inh: 5%
[10]
  %Inh: 0%
[11]
  %Inh: 90.6%
[12]
  %Inh: 25%
[13]
  %Inh: 11%
[14]
  %Inh: 0%
[15]
  %Inh: 0%
[16]
  %Inh: 58%
[17]
  %Inh: 42%
[18]
  %Inh: 62%
[19]
  %Inh: 0%
[20]
  %Inh: 20%

## CCNC(=O)/C=C/c1n[nH]c2cc(Sc3ccccc3C(=O)NC)ccc12
[1]
  %Inh: 0%
[2]
  %Inh: 0%
[3]
  %Inh: 18%
[4]
  %Inh: 15%
[5]
  %Inh: 4%
[6]
  %Inh: 0%
[7]
  %Inh: 95%
[8]
  %Inh: 100%
[9]
  %Inh: 17%
[10]
  %Inh: 22%
[11]
  %Inh: 11%
[12]
  %Inh: 25%
[13]
  %Inh: 11%
[14]
  %Inh: 0%
[15]
  %Inh: 27%
[16]
  %Inh: 0%
[17]
  %Inh: 0%
[18]
  %Inh: 16%
[19]
  %Inh: 14%
[20]
  %Inh: 26%

## Cc1ccc(-c2ccc3occ(-c4ccc(S(C)=O)cc4)c3c2)nn1 (centres unmarked)
[1]
  %Inh: 0%
[2]
  %Inh: 0%
[3]
  %Inh: 0%
[4]
  %Inh: 0%
[5]
  %Inh: 0%
[6]
  %Inh: 0%
[7]
  %Inh: 0%
[8]
  %Inh: 0%
[9]
  %Inh: 13%
[10]
  %Inh: 0%
[11]
  %Inh: 0%
[12]
  %Inh: 0%
[13]
  %Inh: 0%
[14]
  %Inh: 0%
[15]
  %Inh: 0%
[16]
  %Inh: 0%
[17]
  %Inh: 0%
[18]
  %Inh: 1%
[19]
  %Inh: 1%
[20]
  %Inh: 0%

## Cl.Cl.NC(CNC(=O)c1cc(Br)c(-c2ccnc3[nH]ccc23)s1)c1ccccc1 (centres unmarked) [GSK1322949]
[1]
  %Inh: 0%
[2]
  %Inh: 94.3%
[3]
  %Inh: 96.8%
[4]
  %Inh: 44%
[5]
  %Inh: 37%
[6]
  %Inh: 28%
[7]
  %Inh: 0%
[8]
  %Inh: 38%
[9]
  %Inh: 54%
[10]
  %Inh: 93.7%
[11]
  %Inh: 3%
[12]
  %Inh: 0%
[13]
  %Inh: 0%
[14]
  %Inh: 69%
[15]
  %Inh: 0%
[16]
  %Inh: 31%
[17]
  %Inh: 0%
[18]
  %Inh: 0%
[19]
  %Inh: 7%
[20]
  %Inh: 19%

## CN1CCN(Cc2ccc(NC(=O)Nc3ccc(N(C)c4ccnc(Nc5ccc(CS(C)(=O)=O)cc5)n4)cc3)cc2)CC1.Cl [GW827654]
[1]
  %Inh: 84%
[2]
  %Inh: 99.9%
[3]
  %Inh: 98.5%
[4]
  %Inh: 92.7%
[5]
  %Inh: 76%
[6]
  %Inh: 88%
[7]
  %Inh: 61%
[8]
  %Inh: 100%
[9]
  %Inh: 20%
[10]
  %Inh: 37%
[11]
  %Inh: 82%
[12]
  %Inh: 27%
[13]
  %Inh: 31%
[14]
  %Inh: 17%
[15]
  %Inh: 99.9%
[16]
  %Inh: 0%
[17]
  %Inh: 46%
[18]
  %Inh: 70%
[19]
  %Inh: 42%
[20]
  %Inh: 34%

## COc1cccc(NC(=O)NCCNc2ccnc(Nc3ccc(F)cc3)n2)c1 [GSK1379879]
[1]
  %Inh: 0%
[2]
  %Inh: 22%
[3]
  %Inh: 0%
[4]
  %Inh: 25%
[5]
  %Inh: 17%
[6]
  %Inh: 13%
[7]
  %Inh: 0%
[8]
  %Inh: 46%
[9]
  %Inh: 0%
[10]
  %Inh: 0%
[11]
  %Inh: 6%
[12]
  %Inh: 0%
[13]
  %Inh: 18%
[14]
  %Inh: 6%
[15]
  %Inh: 0%
[16]
  %Inh: 0%
[17]
  %Inh: 0%
[18]
  %Inh: 0%
[19]
  %Inh: 11%
[20]
  %Inh: 56%

## Cc1cc(-c2c(-c3ccc(F)cc3)ncn2CCCN2CCOCC2)nc(N)n1 [SB-222517]
[1]
  %Inh: 57%
[2]
  %Inh: 16%
[3]
  %Inh: 0%
[4]
  %Inh: 5%
[5]
  %Inh: 0%
[6]
  %Inh: 0%
[7]
  %Inh: 20%
[8]
  %Inh: 15%
[9]
  %Inh: 15%
[10]
  %Inh: 0%
[11]
  %Inh: 12%
[12]
  %Inh: 0%
[13]
  %Inh: 0%
[14]
  %Inh: 45%
[15]
  %Inh: 18%
[16]
  %Inh: 0%
[17]
  %Inh: 4%
[18]
  %Inh: 17%
[19]
  %Inh: 0%
[20]
  %Inh: 35%
